# Experimental data reported in the supplement of paper PMC11417369.
# In all, about 25,000 sequences were measured (“ln(normalized median fluorescence intensity)”: median about 7.1, highest 2% from about 10 on). Many of the other results were omitted from the sample, so the highest values are more common in it than they were.
# System: PfSIP2 AP2 domain 1 (GST-tagged)
# Experiment: gcPBM binding intensity (ln(normalized median fluorescence intensity)); higher = stronger DNA binding
# Method in brief: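 DNA-binding domains from P. falciparum, fused to GST and produced in E. coli, were put on an Agilent 4 × 180k double-stranded probe array for 1 h in 1× PBS holding 1% milk, 0.2 mg/ml BSA, 0.5% salmon testes DNA and 0.03% Triton X-100. Probes were primer-extended, 36 bp long and drawn from intergenic genomic regions, with negative controls included. After Alexa488 anti-GST antibody detection and a 488 nm scan, binding intensity was set as the highest Masliner-normalised natural-log median intensity across replicate spots of either probe orientation.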
row,Sequence,gcPBM binding intensity (ln)
1,TAATATAATCTGAGTGCACACAAATAAATAAACATA [CACACA_site8032],10.3
2,TATAATATAATATATGCACACAAATATGTATATATG [CACACA_site8664],7.15
3,GTATATATATATATATATATATATTTTTATTTATTT [CACACA_negctrl_site589],7.42
4,GGTATATTAAAATAGGTGCATAAAACTAAGAGAAAA [GTGCAC_site9781],11
5,CATTTGCACACGCACACACACATAAAAAGAAAAATA [CACACA_site6297],7.71
6,ATATAAATTGGCAATAGTACATAAAGGCATAGAAAG [XGTACX_site2674],7.31
7,TATTTATTGTGACACTTTTATTATTTTATGATAAAA [CACACA_negctrl_site37],6.97
8,TACACAAATATATATATATATATATATATATATATA [XGTACX_negctrl_site305],9.89
9,ATATGAAACATGAAGGTGCATAATGTGTATATTTAT,10.8
10,CATACATATACTTTGTGTACATATATATATTATATA [XGTACX_site97],7.51
11,TTAAAGTTACATTCGACACACACATAACAACTAAAT [CACACA_site9130],7.1
12,ACATATAAAATATATACACACATATAAATACATTAA [CACACA_site3867],7.06
13,CTTTTAAATTATTTTTGTACATAATTATATATATAT [XGTACX_site4128],8.44
14,TACAGTTCAATGAAGGTGCAATTAATATATAAAATA,10.2
15,CTAAAAATCTTTTGTTGTACTTTTAGATAATCAGGA [XGTACX_site3968],7.06
16,CATTTGCACCCGCACACACACATAAAAAGAAAAATA [CACACA_site4350],11.6
17,ATATATTATATATATTTTAAGTAATTTGCAAAAAAT [GTGCAC_negctrl_site361],7.01
18,ATGCATAAAAGAAATACACACATAAATATATAAATA [CACACA_site2163],7.02
19,TAAATATGCTCACAGATGCACTAACACATTTTTATA [GTGCAC_site9997],8.14
20,TCGTGAATGATTTAAGTACACACCGGTATTTATTCA [CACACA_site1564],6.74
21,TTTTTTTTTTTTTTGGTGCAGTTCACATATTATATA [GTGCAC_site9996],9.48

row,Sequence,gcPBM binding intensity (ln)
1,TATATATATATATGTGCACACATAATAAAAAAAAAA [CACACA_site3830],9.64
2,TTCTATATTATATATGCATGTGTTATTCTTATTTTC [TGCATGCA_site92],7.15
3,GGTATTTATGGACGCGTGCACACACATATGAACAAA,9.35
4,TATATACACATTTTTATACACACTTGTTTTATAAAA [CACACA_site8139],7.16
5,AATATAAAAATGCACACACACAAAAAAAAAAAAAAA [CACACA_site6546],7.37
6,TTGTTATTCCACCGTTGTACAGTTATATACATACAC [XGTACX_site8296],7.31
7,ATATAAATACGGTGTGCACACACATAATATATATAT [CACACA_site2271],8.98
8,AGCATTTTAAGTTATACACACATTTTGAATCTATAT [CACACA_site7599],6.89
9,AGAATGAAATAATATACACACAAAGGAAAAATGTAA [CACACA_site3911],6.76
10,AATAATTCATCATATGCACACACAATACCAAAATGT [CACACA_site7945],8.05
11,CACCCTTTACACAAGGTGCATACTTTATTATATTTT [GTGCAC_site9778],10.6
12,CCTTTTTCTAATGGATGTACTTATTATATACATTAT [XGTACX_site281],7.14
13,ATCTTAACTCTATGCACACATAAAAGTATATAAATA [CACACA_site2256],7.7
14,TTAATTTATAAAAACACACACAGGTAAAAAGGTGCA [CACACA_site1177],9.31
15,ATTATTAAAATGATATGTACGCACATAATATACATA [XGTACX_site3236],7.06
16,TGTGTGTGTATATGTGTGCACATATAAAATAGAAGA [GTGCAC_site9714],8.95
17,TCAGGAATATAAAGTGCACACATAATTTGGGGGCAA [CACACA_site7974],11.2
18,TTTTTTTTTGGGTGTACACATGAATATATATTTTTT [CACACA_site5254],7.83
19,TATAATGTATGTAGTGCACACCTCTATAATATATTA [CACACA_site8560],10.3
20,TAATATATTATAAACACATGCACATTAATAATAACT [TGCATGCA_site708],9.16
21,ATTTTTTATATTTAGTGTACATGTTTTAATTTATAA [XGTACX_site7512],7.29

row,Sequence,gcPBM binding intensity (ln)
1,TATATATATTTAAGGTGTACATAAATAACAAAATAT [XGTACX_site2641],7.47
2,TATATTGCAAAAAGTACACACATAAATAAATACATA [CACACA_site6589],7.23
3,TAAGTATAATATTGATGTACATATAATAACTTGTAT [XGTACX_site417],7.03
4,CATATATATTTTATATGTACATATATATTTTATATA [XGTACX_site8665],7.03
5,AAAAAAAAAAAATAAAGTACTAAATAATACATTATA [XGTACX_site6203],7.02
6,TTTTTTGTTTGAATGGTGCATTTTGTAATTATATTT,10.6
7,TACATAAATTTTAATACATGCAAATAAAATATATAA [TGCATGCA_site131],6.94
8,ACATAATAAAAATGACGTACAATTTTTTTTTTTCAT [XGTACX_site8340],7.01
9,TTTTTATGGACTATGGTGCATTATATATAAATGAAA [GTGCAC_site9557],10.6
10,TAATATATTTATAGAGCATGCAACGTAATATTATTA [TGCATGCA_site863],7.12
11,AAAATAAAAAATTAATGTACTTAGAATTGTCACTAA [XGTACX_site1346],6.79
12,GCCAATAAAGATGTGGTGCATTATATATATATATAT,10.6
13,AAAAAATAAATAAATACACACACACTAATATATATA [CACACA_site8488],7.67
14,GGAAAAATATAATATGCATGTTATTATTTTTTTATA [TGCATGCA_site836],6.77
15,AAATAATTAGAAATAGTGCACATAATTAAGGGATAC,10.1
16,TTTTAAAAACGGCATGCATGTAATACATGGAAGGAA [TGCATGCA_site480],7.46
17,ATTTTGATGATGTATGCACACATTGAAAATGAGAAA [CACACA_site2916],9.12
18,ATAAATTTTTAAAAATATGAATTATGTAATTTGTGA [CACACA_negctrl_site1621],6.92
19,AAGATTAGGTTAATTAGTACTTATTATATTGTAATG [XGTACX_site3653],6.85
